The campaign covered roughly 270,000 compounds. About 620 (0.23%) were called active. About 12% were inconclusive and are not listed. This is one part of a sample in which actives are shown more often than they occur. Values without a mark were called inactive. Calls follow the shape of the dose curve; as a rule, active = well fitted inhibition curve with a large enough effect in the polarisation, with a control signal flat (not every such curve was filed as active); inconclusive = small, poorly fitted or top-dose-only effect, or effect the other way, or a change in a side signal; inactive = no such curve, though single readings can be large or run the other way; the % refers to the polarisation.
Each compound was assayed against Menin (Homo sapiens) (UniProt O00255) (assay: qHTS Assay for Inhibitors Targeting the Menin-MLL Interaction in MLL Related Leukemias: Competition With Texas Red Labeled MLL-derived Mutant Peptide). Details: fluorescence polarization; series mostly up to 61.6 µM; FP activity change, negative = inhibition: at the top concentration.
Chain of Menin (Homo sapiens) (O00255 whole entry, looked up): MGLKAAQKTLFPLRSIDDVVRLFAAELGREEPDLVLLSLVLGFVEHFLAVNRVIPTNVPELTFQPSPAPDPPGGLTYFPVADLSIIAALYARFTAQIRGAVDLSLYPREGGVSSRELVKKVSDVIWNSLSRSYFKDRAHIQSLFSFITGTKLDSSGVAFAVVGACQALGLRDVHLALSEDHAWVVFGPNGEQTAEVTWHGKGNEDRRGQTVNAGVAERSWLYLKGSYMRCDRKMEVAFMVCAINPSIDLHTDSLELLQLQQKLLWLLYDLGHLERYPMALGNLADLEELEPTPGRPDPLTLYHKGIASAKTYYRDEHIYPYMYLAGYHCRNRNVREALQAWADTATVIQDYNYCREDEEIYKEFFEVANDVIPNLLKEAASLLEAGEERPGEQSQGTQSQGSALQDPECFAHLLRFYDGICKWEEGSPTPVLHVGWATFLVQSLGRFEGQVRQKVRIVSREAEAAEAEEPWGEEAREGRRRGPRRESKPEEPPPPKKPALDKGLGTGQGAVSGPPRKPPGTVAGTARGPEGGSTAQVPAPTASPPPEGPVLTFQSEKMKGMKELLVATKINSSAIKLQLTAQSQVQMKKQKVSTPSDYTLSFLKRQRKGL

For FP activity change, negative = inhibition in this document: % of control where 0% means no effect.
Potency is read from the fitted curve at half-maximal effect.

Row | Compound | FP activity change, negative = inhibition | Potency
1 | CC1CCCN(CC(=O)Nc2cc(Cl)ccc2Oc2ccccc2)C1 (centres undefined) | -19.8% | –
2 | CCN(CC)CCCNC(=O)COc1ccc2oc3c(c2c1)CCCC3 | -9.91% | –
3 | Cc1nc2ccccc2c(=O)n1Cc1ccc([N+](=O)[O-])cc1 | -0.0877% | –
4 | Cc1cc(C)nc(N/N=C/c2c(CO)cnc(C)c2O)n1 | -1.68% | –
5 | COc1ccc(N2CCN(C(=O)[C@@H](NC(=O)c3cc(OC)cc(OC)c3)C(C)C)CC2)cc1 | -22.7% | –
6 | O=C(CN1C(=O)COc2ccc(Cl)cc21)N1CCOCC1 | 1.36% | –
7 | O=C(NNC(=O)c1cc2c(s1)CCCC2)c1ccccc1 | 2.97% | –
8 | CCN1CC=C2C(C#N)=C(N)C(C#N)(C#N)[C@H](c3ccoc3)[C@H]2C1 | – | 17.8 µM (active)
9 | Cc1c(C)c2c(OCC(=O)NCCCO)cc3c(c2oc1=O)CCC(C)(C)O3 | -20.7% | –
10 | CCOC(=O)C(Cc1ccc(N)cc1)N1C(=O)c2ccccc2C1=O (centres undefined) | -0.825% | –
11 | Cc1ccc(N(Cc2cc3ccccc3[nH]c2=O)C(=O)c2cccs2)cc1 | 0.868% | –
12 | COc1cc(C(=O)NCc2cc3cc(Cl)ccc3n2C)cc(OC)c1OC | 2.93% | –
13 | CC(=O)N1c2ccc(S(=O)(=O)N3CCCC(C(=O)Nc4ccc(C)cc4C)C3)cc2CC1C (centres undefined) | -5.14% | –
14 | COc1ccc(-c2ccc(OC)c(C3C4C=CCC(C)C4C(=O)N3Cc3ccccc3)c2)cc1C (centres undefined) | -28.8% | –
15 | CC1CCCCC1NC(=O)CCS(=O)(=O)c1ccc2c(c1)NC(=O)CO2 (centres undefined) | -10.4% | –
16 | COc1cc(/C=C2\SC(=O)NC2=O)ccc1OCc1ccc(Cl)nc1 | 3.5% | –
17 | Cc1ccc(N(Cc2ccccc2O)C(=O)c2ccccc2F)cc1 | 0.0013% | –
18 | CN(C)c1ccnc(Oc2ccc(F)cc2)c1C#N | 9.99% | –
19 | Cc1cc(=O)oc2c(C)c(OC(C)C(=O)NC3CCN(Cc4ccccc4)CC3)ccc12 (centres undefined) | -2.55% | –
20 | COc1ccc(NC(=O)CSc2nc3ccccc3c(=O)n2C)cc1 | -16.9% | –
21 | COc1cc(/C=C2\CCCc3c2nc2ccccc2c3C(=O)O)cc(Cl)c1O | 16.7% | –
22 | COc1ccc(CCNC(=O)c2cnc(Cl)c(Cl)c2)cc1 | 13.2% | –
23 | COC(=O)c1cc(S(=O)(=O)NCC2CCN(Cc3ccc(Cl)cc3)CC2)cn1C | -0.368% | –

Row | Compound | FP activity change, negative = inhibition | Potency
24 | CCNC(=O)c1cnn(-c2ccccc2)c1-c1ccccc1 | -5.6% | –
25 | CCN(CC)c1ccc(C(=O)Nn2c(C)nc3ccccc3c2=O)cc1 | -13.2% | –
26 | COc1ccccc1N1CCN(S(=O)(=O)CCNC(=O)c2ccc(OC(C)C)cc2)CC1 | -12.6% | –
27 | O=C(NCCc1cccc(F)c1)C1CCCN(c2nc3ccccc3s2)C1 (centres undefined) | -11.9% | –
28 | Cc1ccc(C(=O)NNC(=O)c2cc3cc4ccccc4nc3s2)cc1 | – | 17.8 µM (active)
29 | Cc1c(CN2CC[C@@H](N3CCN(c4ccccn4)CC3)[C@H](O)C2)[nH]c2ccc(F)cc12 | -9.78% | –
30 | CCn1c(Cc2ccc(OC)cc2)nnc1SCC(=O)Nc1ccc(N2CCOCC2)cc1 | 3.37% | –
31 | COC(=O)c1ccc2c(=O)n(CCN3CCOCC3)c(SCC(=O)Nc3cccc(OC)c3)nc2c1 | -4.18% | –
32 | Cc1nc(-c2ccc(NC(=O)c3cccs3)cc2)cs1 | – | 25.1 µM (active)
33 | Cc1c(C)c2ccc(OCC(=O)N3CCN(c4cccc(Cl)c4)CC3)cc2oc1=O | 7.56% | –
34 | Cc1ccc(C(=O)NNC(=O)c2cccs2)cc1 | 9.25% | –
35 | CC1(C)CCSC(/C=C/c2ccccc2)=N1 | – | 31.6 µM (active)
36 | CCOC(=O)c1ccc(NC(=O)c2ccc(NC(=O)C3CCCO3)cc2)cc1 (centres undefined) | 28.3% | –
37 | c1ccc(Cc2ccc(OCCn3ccnc3)cc2)cc1 | -10.6% | –
38 | C=C1C(=CC=C2CCC[C@@]3(C)[C@@H]2CC[C@H]3[C@H](C)CCCC(C)C)C[C@@H](O)C[C@@H]1O | -6.01% | –
39 | COc1cccc(/C=C2\Sc3ccc(C(=O)NCC4CCCO4)cc3N(C)C2=O)c1 (centres undefined) | 36.8% | –
40 | Cc1ccc(CNC(=O)C2(C(F)(F)F)C/C(=C\CCO)CCCO2)o1 (centres undefined) | 2.61% | –
41 | CCOc1ccc(N(CC(=O)NCCc2ccc(F)cc2)S(=O)(=O)c2ccccc2)cc1 | -2.73% | –
42 | Cc1cc2c(c(=O)n1Cc1ccccc1)C1O[C@](CCCCN3C(=O)c4ccccc4C3=O)(Cc3ccccc31)O2 | 12.4% [at 11.7 µM] | –
43 | CCc1ccc(NC(=O)C(=O)NNC(=O)c2cccs2)cc1 | -15.4% | –
44 | COc1cc(C(=O)NCc2ccncc2)cc(Br)c1OCc1ccccc1 | 51.3% | –
45 | Cc1nn(-c2ccc([N+](=O)[O-])cc2)c(N)c1-c1ccccc1 | 17.3% | –
46 | CCOc1ccccc1NC(=S)NC(=O)CCc1ccccc1 | 5.54% | –

Row | Compound | FP activity change, negative = inhibition | Potency
47 | O=C(Nc1nc(-c2ccc(-c3ccccc3)cc2)cs1)c1cnccn1 | -16.9% | –
48 | Cc1c(C(=O)NCC(c2ccco2)N2CCCC2)oc2ccc(Cl)cc12 (centres undefined) | -16.2% | –
49 | Cn1nccc1C(=O)N1CCCC(C(=O)c2ccc(Oc3ccccc3)cc2)C1 (centres undefined) | -18.8% | –
50 | CCN(CC)S(=O)(=O)c1ccc(N2CCOCC2)c(NC(=O)C2CSC3(C)CCC(=O)N23)c1 (centres undefined) | -6.53% | –
51 | O=S(=O)(Nc1cccc(Oc2ccc(Cl)cc2)n1)c1ccc(F)cc1 | 41.6% | –
52 | COc1ccc(-c2nc3ccccc3c(=O)n2CCc2ccc(O)cc2)cc1 | 4.36% | –
53 | COc1ccc(OC)c(CNC(=O)Cn2nc(C)c3c(C)n(-c4ccc(C)cc4)nc3c2=O)c1 | -14.1% | –
54 | CC1CCN(C2=NC(=O)/C(=C/c3ccc(O)cc3)S2)CC1 | -0.925% | –
55 | CC1CC(C)CN(CCCNC(=O)c2csc3c2CCCCC3)C1 (centres undefined) | -13% | –
56 | Cc1ccc(OCC(=O)Nc2ccc(N3CCN(C(=O)c4ccco4)CC3)cc2)c(C)c1 | -25.9% | –
57 | CNc1nc2c(C)cccn2c(=O)c1C=Nc1ccc(OC)cc1 | -16.5% | –
58 | CCCCc1cc(=O)oc2c(C)c(OCC(=O)N3CCC(C(N)=O)CC3)ccc12 | -20.5% | –
59 | CCOC(=O)c1ccccc1NS(=O)(=O)c1c(C)nc2sccn2c1=O | 0.208% | –
60 | CCc1ccc(C(CNc2nc(C(F)(F)F)nc3ccccc23)N(C)C)cc1 (centres undefined) | -1.15% | –
61 | O=C(NCCc1c[nH]c2ccccc12)C1CCN(Cc2ccc(Br)cc2)CC1 | -2.52% | –
62 | CCC(=O)c1cn(CCOc2ccccc2OC)c2ccccc12 | 33.7% | –
63 | Cc1noc(C)c1-c1ccc2ncnc(NCc3ccc4[nH]ccc4c3)c2c1 | 28.6% | –
64 | COc1cc(CN2CCCC(C(=O)c3ccc(SC)cc3)C2)cc(Cl)c1O (centres undefined) | 11.6% | –
65 | CC(Cc1cccs1)N(Cc1ccc(Cl)cc1)C(=O)c1ccncc1 (centres undefined) | -15.9% | –
66 | NC(=O)c1ccc(Nc2ccc3c(c2)CCC3)c([N+](=O)[O-])c1 | -23.3% | –
67 | CCn1cc(CN2CCN(CC(C)(C)C)C(CCO)C2)c2ccccc21 (centres undefined) | 1.44% | –
68 | COCCOC(=O)c1sc(=S)n(CCOC)c1N | – | 28.2 µM (active)
69 | O=C(COC(=O)c1c2c(nc3ccccc13)/C(=C\c1cccs1)CCC2)Nc1ccccc1Cl | – | 14.1 µM (active)

Row | Compound | FP activity change, negative = inhibition | Potency
70 | COCCNc1ncnc2ccc(-c3cccnc3)cc12 | – | 31.6 µM (active)
71 | O=S(=O)(NC1CCCCC1N1CCN(c2ccccc2F)CC1)c1ccccc1 (centres undefined) | -1.78% | –
72 | O=C(NCCCO)c1cc2c([nH]c3ccccc32)c(-c2ccc(F)cc2)n1 | 8.97% | –
73 | O=C(NCCc1ccccc1Cl)C1CCC(=O)N(CCCc2ccccc2)C1 (centres undefined) | -5.76% | –
74 | COC(=O)c1ccccc1NC(=O)C1CCN(C(=O)N2CCOc3ccccc32)CC1 | -28.1% | –
75 | CCOC(=O)N1CC=C2C(C#N)=C(N)C(C#N)(C#N)[C@H](c3cccs3)[C@H]2C1 | 1.03% | –
76 | Cc1ccc(S(=O)(=O)NNC(=O)/C=C/c2cccc(F)c2)cc1 | -0.819% | –
77 | CCOc1ccc(NC(=O)c2nc(SCC)ncc2Cl)cc1 | -7.71% | –
78 | CCC1Sc2ccc(S(=O)(=O)CCC(=O)NCc3cccs3)cc2NC1=O (centres undefined) | 3.79% | –
79 | CCOC(=O)c1cccc(NC(=O)C2CCN(c3ncnc4c3nc3n4CCCCC3)CC2)c1 | -10.2% | –
80 | CCc1ccc(CN(C)C(=O)C2CCC(=O)N(Cc3cccc(OC)c3)C2)nc1 (centres undefined) | -5.46% | –
81 | CCOc1ccc(C(C(=O)NC2CCCC2)N(C(=O)c2snc(C(N)=O)c2N)C2CCCC2)cc1 (centres undefined) | -24.3% | –
82 | CCOCCCn1c(SCC(=O)Nc2cc(OC)ccc2OC)nc2ccccc2c1=O | 15.9% | –
83 | CC(=O)N(Cc1cc(=O)[nH]c2ccccc12)c1ccc(C)cc1C | 1.95% | –
84 | COc1ccc(C(C(=O)NC(C)(C)C)N(Cc2ccc(F)cc2)C(=O)CCC(=O)Nc2cc(C)on2)cc1 (centres undefined) | -29.2% | –
85 | O=C(N/C(=C/c1ccc(Cl)cc1)C(=O)N1CCCCC1)c1ccco1 | 1.31% | –
86 | COc1ccc(-n2nc(C(=O)NCC(=O)N3CCN(c4ccccc4OC)CC3)c3ccccc3c2=O)c(OC)c1 | 4.26% | –
87 | Cc1ccc(C)c(N2CCN(C(=O)CCCn3c(=O)c4cccn4c4cccnc43)CC2)c1 | -4.52% | –
88 | Cc1ccc(SCC(CC(C)C)N2CCN(CCc3ccccc3)CCC2=O)cc1 (centres undefined) | -8.63% | –
89 | CCOc1cc(-c2cc(-c3ccc(NC(C)=O)cc3)nc(N)c2C#N)ccc1O | 19.5% | –
90 | CC(C)c1ccc(NC(=O)C2CCCN(S(=O)(=O)c3cccnc3)C2)cc1 (centres undefined) | -12.3% | –
91 | CC(CC(=O)N1CCN(c2ccccc2)CC1)S(=O)(=O)c1ccc2c(c1)NC(=O)CS2 (centres undefined) | 2.06% | –
92 | Cc1ccccc1Nc1nc(-c2cccnc2)cs1 | 0.491% | –

Row | Compound | FP activity change, negative = inhibition | Potency
93 | COc1ccc(C)cc1Nc1n[n+](-c2ccccc2)c(-c2cccc(Cl)c2Cl)s1 | -9.19% | –
94 | CCOC(=O)c1c(N)sc(C(C)=O)c1C | 12.7% | –
95 | NS(=O)(=O)c1ccc(CNC(=O)c2cccc(Oc3ccccc3)c2)cc1 | -21.7% | –
96 | CCC(C)(C)NC(=O)C(c1ccc(OC)cc1)N(C(=O)CCC(=O)Nc1cc(C)on1)c1ccc(OC)cc1OC (centres undefined) | -17.8% | –
97 | O=C1OC2(CCCCC2)CC2=C1C1O[C@](c3ccsc3)(Cc3ccccc31)O2 | -0.298% [at 11.7 µM] | –
98 | O=C(O)C1CC=CC2CCN(C3CCCCC3)C(=O)C21 (centres undefined) | 2.51% | –
99 | Cc1cccn2c(=O)c(/C=C3\SC(=S)N(CC(C)C)C3=O)c(NCCCOC(C)C)nc12 | – | 28.2 µM (active)
100 | CCC(CC)c1nnc(NC(=O)C2CCN(C(=O)c3ccco3)CC2)s1 | -19.3% | –
101 | COc1ccc(Cn2c(=S)[nH]c3cc(C(=O)NCCCN4CCOCC4)ccc3c2=O)cc1 | 14.5% | –
102 | CCOC(=O)c1csc(CCNC(=O)c2oc3c(Cl)cc(C)cc3c2C)n1 | -13.1% | –
103 | C=CCn1c(C23CC4CC(CC(C4)C2)C3)n[nH]c1=S | -20.5% | –
104 | Cc1ccccc1OCC(=O)Nc1ccc(S(=O)(=O)N2CCOCC2)cc1 | 30.5% | –
105 | COc1ccc(CNC(=O)/C(C#N)=C/c2cccc(OC)c2OC)cc1 | -18.7% | –
106 | CCOc1cc(/C=C/c2nc3ccccc3c(=O)[nH]2)cc(Br)c1OC | 25.1% | –
107 | COc1ccc(C2CC(O)(c3ccccc3)Oc3cc(C)cc(C)c32)cc1 (centres undefined) | 25% | –
108 | COc1ccc(-c2nc3c(s2)CCc2onc(-c4ccc(OC)cc4)c2-3)cc1 | 5.56% | –
109 | CCCCNC(=O)c1cn(CC)c2cc(N3CCN(C(=O)c4ccco4)CC3)c(F)cc2c1=O | -13.8% | –
110 | CCCCC(C(=O)NC(C)(C)C)N(Cc1ccccc1)C(=O)c1snc(C(N)=O)c1N (centres undefined) | -3.07% | –
111 | CCCC[C@]12Cc3cc(OC)c(OC)cc3C(O1)C1=C(CC3(CCCCC3)OC1=O)O2 | -17.1% [at 11.7 µM] | –
112 | COc1ccc(CSc2nnnn2-c2ccc(O)cc2)cc1F | 26% | –
113 | CCCOc1ccc(N/C=C/C(=O)C(C)(C)C)cc1 | 1.33% | –
114 | O=C1CCN(Cc2ccccc2)CCN1[C@H](CSc1ccccc1)c1ccccc1 | -15.5% | –
